Bioassay records deposited in PubChem BioAssay by several laboratories.
In the library only some 1.3% were active in any assay of this set; here they are far more common.
EBV gp42 block: blocks Epstein-Barr virus glycoprotein 42 binding; inhibition, % (tested at 21.74 µM); 220,000 compounds, 0.42% hits; AID 1085; Q1HVG2; Fluorescence polarization binding assay, mP read-out; in the data active = inhibition above about 50%
Target sequence (Q1HVG2 whole entry, looked up): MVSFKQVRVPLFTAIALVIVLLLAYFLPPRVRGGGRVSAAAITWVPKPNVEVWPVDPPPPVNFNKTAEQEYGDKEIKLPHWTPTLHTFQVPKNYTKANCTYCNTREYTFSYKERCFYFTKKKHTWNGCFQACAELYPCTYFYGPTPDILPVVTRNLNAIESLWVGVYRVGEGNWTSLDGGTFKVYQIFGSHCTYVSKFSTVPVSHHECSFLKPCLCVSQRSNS
MEX-5 binding: C. elegans MEX-5 TCR-2 RNA binding activity. MEX-5/FITC-TCR2 RNA binding, fluorescence polarization; active compounds read low. activity score (negative = inhibition of binding), % at 10 µM. 300,000 compounds, 0.38% hits. AID 1832;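 active = inhibition past about -25% in most replicates, and total fluorescence under double the plate's negative control median, limit read from the data; inconclusive = replicates evenly split on the limit, or fluorescence at least double controls; inactive = too little inhibition in most replicates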;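 note: 0% = DMSO and -100% = 5 µM competing unlabeled TCR2 RNA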
E coli Lon inh: E. coli protease La inhibition. purified E. coli Lon protease, fluorescence polarization. 360,000 compounds, 0.42% hits. inhibition, % at 7.94 µM. P0A9M0; in the data active = inhibition above about 13%, passing the limit was not always enough;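 note: 0% = enzyme with probe and DMSO and 100% = no enzyme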
GLD-1 RNA inh: GLD-1-TGE RNA interaction inhibition (C. elegans); purified GLD-1 + fluorescein TGE RNA, fluorescence polarization; inhibition, % at 5.96 µM; 320,000 compounds, 0.44% hits;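 active = percent inhibition above a per-plate cutoff, the plate mean of test compounds plus 3 SD, cut at about 30% in these data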;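 note: 0% = DMSO wells with GLD-1 and probe and 100% = wells lacking GLD-1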
Bcl-xL primary: inhibitors of human Bcl-xL | GST-Bcl-xL / FITC-Bim BH3 peptide fluorescence polarization | inhibition, % at 10.9 µM | 320,000 compounds, 0.7% hits;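 active = inhibition above the mean of all tested compounds plus 3 SD, cutoff set per campaign, cut at about 30% in these data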;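 note: 0% = DMSO wells and 100% = unlabeled Bim-BH3 peptide competitor; inhibitors lower millipolarization by displacing the labeled peptide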
Target sequence (Q07817 whole entry, looked up): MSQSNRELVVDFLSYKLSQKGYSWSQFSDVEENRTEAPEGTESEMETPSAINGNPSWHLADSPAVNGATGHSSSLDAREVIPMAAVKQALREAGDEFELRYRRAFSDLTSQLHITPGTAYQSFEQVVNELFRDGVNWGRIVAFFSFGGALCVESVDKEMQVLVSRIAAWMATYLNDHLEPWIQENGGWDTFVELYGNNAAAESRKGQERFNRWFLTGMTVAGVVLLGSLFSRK
An asterisk follows results filed as active.

COc1cc2cc(C(=O)N3CC(COS(C)(=O)=O)c4ccc(O)cc43)[nH]c2c(OC)c1OC (stereo unspecified) was read as E coli Lon inh 3.
C=CCn1cc(C=C2C(=O)NC(=O)NC2=O)c2ccccc21 was read as MEX-5 binding -37*, E coli Lon inh -50, GLD-1 RNA inh -30 and Bcl-xL primary 30.
For CN1/C(=C\C=C\C2=[N+](C)c3ccc4ccccc4c3C2(C)C)C(C)(C)c2ccccc21 the results were EBV gp42 block 97*, GLD-1 RNA inh 179* and Bcl-xL primary 190*.
COc1ccc(N/N=C/c2c(O)n(-c3cccc(C)c3)c(=O)[nH]c2=O)cc1 was read as EBV gp42 block -14, MEX-5 binding 10, E coli Lon inh -20, GLD-1 RNA inh -8 and Bcl-xL primary 40*.
Screening O=C(O)Cn1cc(/C=C2\C(=O)NC(=O)N(c3ccc(Cl)cc3)C2=O)c2ccccc21 returned MEX-5 binding inconclusive, E coli Lon inh -60, GLD-1 RNA inh -21 and Bcl-xL primary -13.
O=C1NC(=O)N(c2ccc(Cl)cc2)C(=O)/C1=C\c1ccc(Sc2nc3ccccc3[nH]2)o1 was read as EBV gp42 block -24, MEX-5 binding 1, E coli Lon inh -27, GLD-1 RNA inh -8 and Bcl-xL primary 59*.
For CCCCn1c(O)c(/C=N/N2CCOCC2)c(=O)[nH]c1=S the results were EBV gp42 block -11, MEX-5 binding -4, E coli Lon inh 3, GLD-1 RNA inh 0 and Bcl-xL primary -2.
For CC(=O)NC1=C(N2CC2C)C(=O)C(NC(C)=O)=C(N2CC2C)C1=O (stereo unspecified) the results were E coli Lon inh -18.
`CCOC(=O)[C@]1(C#N)[C@@H]2C=CC(C(C)=O)=CN2[C@@H](C(N)=O)[C@@H]1c1ccsc1` gave EBV gp42 block 71*, MEX-5 binding -53*, E coli Lon inh -9, GLD-1 RNA inh 54* and Bcl-xL primary 88*.
Screening CCCCn1c(O)c(C(=O)/C=C/c2ccc3c(c2)OCO3)c(=O)[nH]c1=O returned EBV gp42 block -31, MEX-5 binding -36*, E coli Lon inh -18, GLD-1 RNA inh -11 and Bcl-xL primary 2.
Screening CCn1nc(-c2ccccc2)nc2c(=O)n(C)c(=O)nc1-2 returned EBV gp42 block 98*, MEX-5 binding inconclusive, E coli Lon inh 83*, GLD-1 RNA inh 128* and Bcl-xL primary 136*.
`O=c1[nH]c2ccccc2n1C1CCN(C(CCc2ccccc2)c2nnnn2C2CCCCC2)CC1` (stereo unspecified) gave E coli Lon inh -3.
`CN1/C(=C\C=C2C(=O)NC(=O)NC2=O)C(C)(C)c2ccccc21` gave EBV gp42 block -314, MEX-5 binding -86*, E coli Lon inh -437, GLD-1 RNA inh -230 and Bcl-xL primary -144.
Screening CC(=O)OC1CC2OC3C=C(C)CCC3(C)C1(C)C21CO1 (stereo unspecified) returned E coli Lon inh 4.
For O=C1NC(=O)C2(Cc3ccccc3N3CCCC32)C(=O)N1 (stereo unspecified) the results were EBV gp42 block -7, MEX-5 binding -12, E coli Lon inh -2, GLD-1 RNA inh 19 and Bcl-xL primary 37*.
For CCC(c1nnnn1-c1ccc2c(c1)OCCO2)N1CCC2(CC1)C(=O)NCN2c1ccccc1 (stereo unspecified) the results were E coli Lon inh -2.
Cc1c(CCC(=O)N2C[C@H]3C[C@@H](C2)c2cccc(=O)n2C3)c(=O)oc2c(C)c(O)ccc12 was read as E coli Lon inh -7.
`N#CC(C#N)=Cc1ccc(C=C(C#N)C#N)cc1` gave EBV gp42 block 0 and E coli Lon inh -18.
Screening COCCCNC(=O)c1c(N)n(Cc2ccco2)c2nc3ccccc3nc12 returned EBV gp42 block 8, MEX-5 binding -4, E coli Lon inh -13, GLD-1 RNA inh 47* and Bcl-xL primary 49*.
`CCCNC(=O)c1c(N)n(Cc2ccco2)c2nc3ccccc3nc12` gave EBV gp42 block 2, MEX-5 binding -2, GLD-1 RNA inh 17 and Bcl-xL primary 29.
`C=CCN1C(=O)/C(=C/c2cc(C)n(-c3cccnc3)c2C)C(=O)NC1=S` gave EBV gp42 block -4, MEX-5 binding -11, E coli Lon inh -19, GLD-1 RNA inh 1 and Bcl-xL primary 6.
`O=C1NCN(c2ccccc2)C12CCN(C(c1cccc3ccccc13)c1nnnn1C1CCCCC1)CC2` (stereo unspecified) gave E coli Lon inh -3.
Screening CCN(CC)C(=O)Cn1cc(/C=C2\C(=O)NC(=O)N(c3ccccc3F)C2=O)c2ccccc21 returned MEX-5 binding -64*, E coli Lon inh -54, GLD-1 RNA inh -20 and Bcl-xL primary -12.
`COc1ccc(N/N=C/c2c(O)n(-c3ccc(C)c(C)c3)c(=O)[nH]c2=O)cc1` gave EBV gp42 block -3, MEX-5 binding 0, E coli Lon inh -136, GLD-1 RNA inh -12 and Bcl-xL primary 51*.
Nc1c(C(=O)NCC2CCCO2)c2nc3ccccc3nc2n1Cc1ccco1 (stereo unspecified) was read as EBV gp42 block -4, MEX-5 binding -1, E coli Lon inh -41, GLD-1 RNA inh 35* and Bcl-xL primary 57*.
`Cc1ccc(-[n+]2c(Cc3nn(-c4ccccc4)c(C)[n+]3-c3ccc(C)cc3)nn(-c3ccccc3)c2C)cc1` gave E coli Lon inh -17.
`O=C(O)Cn1cc(C=C2C(=O)NC(=O)NC2=O)c2ccccc21` gave MEX-5 binding 3, E coli Lon inh -16, GLD-1 RNA inh -3 and Bcl-xL primary 6.
For Cc1cc(N2CCCC2)ccc1C=C(C#N)C#N the results were EBV gp42 block 85*, MEX-5 binding inconclusive, E coli Lon inh -25, GLD-1 RNA inh -70 and Bcl-xL primary 119*.
Screening COc1ccc(P2(=O)Nc3ccccc3N2)cc1 returned EBV gp42 block 24, MEX-5 binding -36*, E coli Lon inh -37, GLD-1 RNA inh 15 and Bcl-xL primary 62*.
For O=C(/C=C/c1ccc2c(c1)OCO2)c1c(O)n(CCC2=CCCCC2)c(=O)[nH]c1=O the results were EBV gp42 block -17, E coli Lon inh -23, GLD-1 RNA inh -13 and Bcl-xL primary -13.
For Cc1nonc1OCCNCCNc1ccc([N+](=O)[O-])c2cccnc12 the results were EBV gp42 block -6, MEX-5 binding -27*, E coli Lon inh 1, GLD-1 RNA inh 4 and Bcl-xL primary 5.
O=C1CCC2(O)C3Cc4ccc(O)c5c4C2(CCN3Cc2ccoc2)C1O5 (stereo unspecified) was read as E coli Lon inh -10.
`Cc1cccc(-n2c(O)c(/C=N/Nc3nc4c(c(=O)n(C)c(=O)n4C)n3C)c(=O)[nH]c2=S)c1` gave EBV gp42 block -30, MEX-5 binding -47*, E coli Lon inh -15, GLD-1 RNA inh -9 and Bcl-xL primary 7.
